# In PubChem BioAssay:
# Calls of active or inactive are those of the source.
# Columns and labels:
# [1] = target: Albumin (Bos taurus) (UniProt P02769); experiment: bovine serum albumin binders on microarray, profiling panel, artefact control for SMM control protein annotation, biochemical, small-molecule microarray, Alexa647 label, 635/667 nm fluorescence (AID 1118); conditions: BSA-A647 binding, fluorescence 635 nm, higher = more signal;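 note: score merges 667 nm emission intensity and signal-to-noise per printed compound spot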
# [2] = small-molecule microarray binders of probe aXIP, primary screen, biochemical, NeuroSMM set, 635/667 nm fluorescence (AID 1119); conditions: higher = more signal, called active from +8 up or from −8 down;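 note: probe is the protein aXip251-270 applied at 1 µg/mL to compound-printed slides; binding of probe to printed compounds measured as 667 nm fluorescence plus signal to noise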
# [3] = small-molecule binders of probe aNOTCH3, primary screen, biochemical, small-molecule microarray, 635/667 nm fluorescence (AID 1120); conditions: higher = more signal;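 note: probe is a biotin-tagged antibody raised against NOTCH3 rather than NOTCH3 protein; score merges spot fluorescence near 667 nm with spot signal to noise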
# [4] = small-molecule binders of probe aNOTCH2, primary screen, biochemical, small-molecule microarray, 635/667 nm fluorescence (AID 1121); conditions: higher = more signal;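 note: score merges feature fluorescence read at 667 nm with its signal to noise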
# [5] = target: Carbonic anhydrase 2 (Homo sapiens) (UniProt P00918); experiment: CAII small-molecule binders, profiling panel, biochemical, small-molecule microarray, Alexa647-labelled CAII (AID 1122); conditions: CAII-A647 binding fluorescence, higher = more signal
# [6] = COS7 lysate on small-molecule microarray, probe aHis, 635 nm (AID 1123); conditions: COS7 cell lysate, fluorescence, higher = more signal;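 note: z-score combines 667nm fluorescence intensity with signal-to-noise per printed compound spot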
# [7] = compound binding in COS7 lysate, probe aLAP1, primary screen, cell lysate, small-molecule microarray (AID 1124); conditions: probe aLAP1, fluorescence, higher = more signal;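 note: lysate comes from COS7 cells expressing LAP1 and is applied at 0.3 µg/mL; score merges spot fluorescence near 667 nm with signal-to-noise over triplicate slides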
# [8] = test system: Sam68 (KHDRBS1); experiment: Sam68 small-molecule binders, primary screen, biochemical, small-molecule microarray, 635 nm fluorescence (AID 1125); conditions: small-molecule microarray binding, higher = more signal;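 note: score merges 667 nm channel intensity with signal to noise over triplicate slides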
# [9] = test system: Chordin-like protein 2 (CHRDL2); experiment: CHRDL2 small-molecule binders, primary screen, biochemical, small-molecule microarray, 635 nm fluorescence (AID 1126); conditions: small-molecule microarray binding, fluorescence 635 nm; higher = more signal;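 note: printed compound slides probed with Chrdl2 protein at 4 µg/mL for 1 h at 4 C; score merges 667 nm emission intensity with signal to noise over three replicate slides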
# [10] = target: Concanavalin-A (Canavalia ensiformis) (UniProt P02866); experiment: ConA small-molecule binders, primary screen, artefact control for SMM control protein annotation, biochemical, small-molecule microarray, Alexa647 label, 635 nm (AID 1127); conditions: ConA-A647 binding fluorescence, higher = more signal;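 note: z combines 667 nm emission intensity with signal-to-noise across three replicate slides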
# [11] = anti-His antibody binders, primary screen, artefact control for SMM control protein annotation, biochemical, small-molecule microarray, 635 nm fluorescence (AID 1128); conditions: anti-His Alexa647 antibody binding, higher = more signal;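 note: score merges feature fluorescence with signal-to-noise for each printed compound spot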
# [12] = test system: Human papillomavirus type 1a E7 protein (residues 1-88); experiment: HPV1a E7 small-molecule binders, primary screen, biochemical, small-molecule microarray, residues 1-88, 635 nm (AID 1129); conditions: small-molecule microarray binding, fluorescence 635 nm; higher = more signal
# [13] = target: Focal adhesion kinase 1 (Homo sapiens) (UniProt Q05397); experiment: small-molecule microarray binders of FAK, primary screen, biochemical, 635/667 nm fluorescence, BSA, DTT (AID 1130); conditions: PTK2 binding, 635 nm fluorescence, higher = more signal;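 note: composite of spot emission at 667 nm and signal to noise over triplicate slides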
# [14] = test system: Fibrinogen (Alexa647-labelled); experiment: fibrinogen binders on compound microarrays, profiling panel, artefact control for SMM control-protein annotation, biochemical, small-molecule microarray, 635/667 nm fluorescence (AID 1131); conditions: fibrinogen-A647 binding fluorescence, higher = more signal;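 note: z-score merges 667 nm fluorescence with per-spot signal-to-noise over triplicate slides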
# [15] = target: Follistatin (Homo sapiens) (UniProt P19883); experiment: follistatin binders on small-molecule microarrays, primary screen, biochemical, small-molecule microarray, 635/667 nm fluorescence (AID 1132); conditions: FST binding, 635 nm fluorescence, higher = more signal
# [16] = target: Fibroblast growth factor 2 (Homo sapiens) (UniProt P09038); experiment: FGF2 binders on small-molecule microarrays, primary screen, biochemical, small-molecule microarray, 635/667 nm fluorescence (AID 1133); conditions: small-molecule microarray binding, FGF2, fluorescence 635/667; higher = more signal
# [17] = mitochondrial membrane potential change in A549 cells, profiling panel, cell-based, JC-1 fluorescence, basal, 24 h, 100 nL (AID 1138); conditions: higher = more signal;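 note: A549 lung adenocarcinoma cells under basal conditions with no added stimulus; test concentration not given here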
# [18] = test system: Lefty1; experiment: Lefty1 binders on small-molecule microarrays, primary screen, biochemical, small-molecule microarray, 635/667 nm fluorescence (AID 1139); conditions: small-molecule microarray binding, fluorescence 635/667; higher = more signal
# [19] = test system: wheat germ agglutinin (Triticum aestivum), Alexa647-labelled; experiment: wheat germ agglutinin binders on compound microarrays, profiling panel, artefact control for SMM control-protein annotation, biochemical, small-molecule microarray, 635/667 nm fluorescence (AID 1140); conditions: WGA-A647 binding, 635 nm fluorescence, higher = more signal;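 note: score merges 667 nm feature emission with signal to noise over triplicate slides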
# [20] = target: Luciferin 4-monooxygenase (Photinus pyralis) (UniProt P08659); experiment: firefly luciferase enzyme inhibitors, primary screen, biochemical, luminescence, purified enzyme, 2006 set (AID 1141); conditions: SteadyGlo luminescence, 30 min, higher = more signal, called active from +8 up or from −8 down;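 note: cell-free assay with purified firefly luciferase at 100 ng per well in PBS; test concentration not given here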
# Chain of Luciferin 4-monooxygenase (Photinus pyralis) (P08659 whole entry, looked up): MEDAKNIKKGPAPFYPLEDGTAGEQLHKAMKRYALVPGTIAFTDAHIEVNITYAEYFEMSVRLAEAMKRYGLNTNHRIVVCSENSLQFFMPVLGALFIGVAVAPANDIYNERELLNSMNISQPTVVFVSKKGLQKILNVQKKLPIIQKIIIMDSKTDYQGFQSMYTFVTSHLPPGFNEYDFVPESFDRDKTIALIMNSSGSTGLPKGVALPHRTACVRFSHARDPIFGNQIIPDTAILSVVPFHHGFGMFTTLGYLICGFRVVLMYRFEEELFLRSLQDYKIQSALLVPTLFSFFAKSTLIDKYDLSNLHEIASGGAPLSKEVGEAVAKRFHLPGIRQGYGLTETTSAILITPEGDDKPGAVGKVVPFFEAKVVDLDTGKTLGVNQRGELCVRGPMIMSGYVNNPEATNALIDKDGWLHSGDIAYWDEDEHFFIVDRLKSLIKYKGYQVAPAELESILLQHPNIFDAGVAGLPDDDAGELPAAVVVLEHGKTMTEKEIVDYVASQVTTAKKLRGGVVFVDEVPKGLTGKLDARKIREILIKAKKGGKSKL
# Chain of Focal adhesion kinase 1 (Homo sapiens) (Q05397 whole entry, looked up): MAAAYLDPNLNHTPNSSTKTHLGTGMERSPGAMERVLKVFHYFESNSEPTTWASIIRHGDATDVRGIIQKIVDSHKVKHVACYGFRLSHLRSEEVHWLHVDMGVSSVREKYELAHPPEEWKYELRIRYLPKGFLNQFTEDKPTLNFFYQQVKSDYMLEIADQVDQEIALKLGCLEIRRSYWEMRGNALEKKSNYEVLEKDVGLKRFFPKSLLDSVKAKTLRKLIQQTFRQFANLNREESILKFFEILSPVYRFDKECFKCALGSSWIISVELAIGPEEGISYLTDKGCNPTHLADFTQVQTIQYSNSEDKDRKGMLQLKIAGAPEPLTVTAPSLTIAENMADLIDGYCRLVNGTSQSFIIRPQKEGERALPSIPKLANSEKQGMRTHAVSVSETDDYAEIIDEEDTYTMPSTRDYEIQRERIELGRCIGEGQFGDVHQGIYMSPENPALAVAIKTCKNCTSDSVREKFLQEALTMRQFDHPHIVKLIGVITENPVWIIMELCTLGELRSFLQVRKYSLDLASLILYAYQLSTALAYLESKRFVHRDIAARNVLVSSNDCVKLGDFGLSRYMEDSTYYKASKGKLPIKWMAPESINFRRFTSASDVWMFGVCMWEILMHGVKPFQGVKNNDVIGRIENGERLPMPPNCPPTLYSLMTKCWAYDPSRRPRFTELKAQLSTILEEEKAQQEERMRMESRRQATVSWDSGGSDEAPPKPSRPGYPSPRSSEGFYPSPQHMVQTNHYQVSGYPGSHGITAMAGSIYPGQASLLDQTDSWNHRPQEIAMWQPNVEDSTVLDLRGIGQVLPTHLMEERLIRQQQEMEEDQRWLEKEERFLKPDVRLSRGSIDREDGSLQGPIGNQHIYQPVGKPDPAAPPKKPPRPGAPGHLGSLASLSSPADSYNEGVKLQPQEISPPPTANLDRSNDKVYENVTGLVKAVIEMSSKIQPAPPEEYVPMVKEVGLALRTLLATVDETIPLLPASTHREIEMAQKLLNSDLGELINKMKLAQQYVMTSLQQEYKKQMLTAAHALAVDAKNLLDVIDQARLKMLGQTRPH
# Chain of Concanavalin-A (Canavalia ensiformis) (P02866 whole entry, looked up): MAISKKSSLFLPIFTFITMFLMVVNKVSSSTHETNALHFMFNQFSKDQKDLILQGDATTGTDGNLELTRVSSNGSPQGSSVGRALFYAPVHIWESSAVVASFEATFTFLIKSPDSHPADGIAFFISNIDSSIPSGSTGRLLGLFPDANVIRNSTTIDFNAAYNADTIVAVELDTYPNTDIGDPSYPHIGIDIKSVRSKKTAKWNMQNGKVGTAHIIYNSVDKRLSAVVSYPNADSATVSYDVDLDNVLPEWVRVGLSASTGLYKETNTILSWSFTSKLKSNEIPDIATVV
# Chain of Follistatin (Homo sapiens) (P19883 whole entry, looked up): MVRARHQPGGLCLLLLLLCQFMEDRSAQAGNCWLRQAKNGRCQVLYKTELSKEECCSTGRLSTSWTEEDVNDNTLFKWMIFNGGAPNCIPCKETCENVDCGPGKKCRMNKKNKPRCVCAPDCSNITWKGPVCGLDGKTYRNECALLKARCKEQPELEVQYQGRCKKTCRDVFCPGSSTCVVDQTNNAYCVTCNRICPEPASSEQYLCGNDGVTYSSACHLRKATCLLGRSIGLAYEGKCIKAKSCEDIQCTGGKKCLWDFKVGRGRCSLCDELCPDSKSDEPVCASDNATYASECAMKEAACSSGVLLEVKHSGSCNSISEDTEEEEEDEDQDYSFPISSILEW
# Chain of Albumin (Bos taurus) (P02769 whole entry, looked up): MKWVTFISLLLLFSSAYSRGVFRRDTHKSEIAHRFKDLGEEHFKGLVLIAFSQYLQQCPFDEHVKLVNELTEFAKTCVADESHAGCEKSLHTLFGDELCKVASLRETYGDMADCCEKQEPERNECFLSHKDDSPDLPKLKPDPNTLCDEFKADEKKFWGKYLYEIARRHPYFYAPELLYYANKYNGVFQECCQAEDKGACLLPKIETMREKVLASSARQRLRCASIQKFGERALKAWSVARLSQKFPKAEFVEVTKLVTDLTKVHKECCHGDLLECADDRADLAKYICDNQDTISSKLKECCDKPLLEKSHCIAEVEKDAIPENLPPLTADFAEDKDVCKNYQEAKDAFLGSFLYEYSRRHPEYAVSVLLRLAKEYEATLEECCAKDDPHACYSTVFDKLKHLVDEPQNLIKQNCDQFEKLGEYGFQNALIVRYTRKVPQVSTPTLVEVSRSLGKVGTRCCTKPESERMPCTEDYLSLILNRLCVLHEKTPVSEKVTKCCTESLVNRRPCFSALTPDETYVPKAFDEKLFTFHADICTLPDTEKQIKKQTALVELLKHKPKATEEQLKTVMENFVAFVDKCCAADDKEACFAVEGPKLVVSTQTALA
# Chain of Fibroblast growth factor 2 (Homo sapiens) (P09038 whole entry, looked up): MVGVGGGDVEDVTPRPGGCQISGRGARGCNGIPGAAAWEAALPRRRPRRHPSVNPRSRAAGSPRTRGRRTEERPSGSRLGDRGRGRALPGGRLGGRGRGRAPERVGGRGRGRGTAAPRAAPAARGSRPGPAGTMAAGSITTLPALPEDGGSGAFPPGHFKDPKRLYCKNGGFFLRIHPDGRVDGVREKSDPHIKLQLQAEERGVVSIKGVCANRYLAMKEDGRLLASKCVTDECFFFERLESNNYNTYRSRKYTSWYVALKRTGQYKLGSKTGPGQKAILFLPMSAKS
Structure (SMILES),composite z-score [1],composite Z-score [2],composite z-score [3],composite z-score [4],composite z-score [5],composite z-score [6],composite z-score [7],composite z-score [8],composite z-score [9],composite z-score [10],composite z-score [11],composite z-score [12],composite z-score [13],composite z-score [14],composite z-score [15],composite z-score [16],z-score [17],composite z-score [18],composite z-score [19],z-score [20]
O=C1[C@H]2[C@H]3[C@H](O)[C@H](O)CC(=NOC[C@@H](O)COCc4ccco4)[C@H]3CC[C@H]2C(=O)N1Cc1ccc2c(c1)OCO2,-0.244,-0.377 (inactive),-0.29,-0.17,-0.441,-0.385,0.311,0.0595,1.49,-1.26,0.729,-0.413,-0.237,-0.447,1.3,1.57,-0.0273,1.25,-0.186,0.546 (inactive)
CCOC(=O)CCN1C(=O)[C@H]2[C@H]3[C@H](O)C=CC(=O)[C@@H]3CC[C@H]2C1=O,-0.186,0.422 (inactive),-0.0449,-0.0686,-0.078,0.107,-0.225,0.323,0.34,0.412,0.147,0.621,0.122,0.11,0.488,0.49,0.0322,0.345,0.307,-0.371 (inactive)
O=C1O[C@@H](c2ccccc2)[C@@H](c2ccccc2)N2[C@@H](c3ccc(OCCO)cc3)[C@]3(C(=O)Nc4ccc(C#CCCO)cc43)[C@@H](C(=O)N3CCCCCCC3)[C@H]12,0.259,7.58 (inactive),1.66,0.745,0.896,3.6,1.02,1.3,1.25,1.15,1.86,1.17,0.782,0.965,1.39,0.585,-0.287,1.56,1.35,-1.62 (inactive)
C[C@H](c1ccccc1)N1C(=O)[C@H]2[C@@H]3C(=CC[C@H]2C1=O)C(=O)[C@H]1O[C@H]1[C@H]3O,0.166,-0.0238 (inactive),-0.111,-0.147,-0.182,-0.51,0.172,-0.136,1.02,0.471,1.36,0.336,0.204,0.367,0.642,0.565,-0.732,0.708,-0.0651,-1.47 (inactive)
CC(CCN1CCc2nc(-c3ccccc3)c(-c3ccccc3)cc2C1)=NOC(C)CN1CCCCc2nc(C)c(C)cc21 (stereo not given),0.56,0.766 (inactive),0.0379,-0.14,0.209,0.789,0.154,1.28,0.308,1.05,0.605,0.791,0.718,0.845,0.47,0.489,1.52,0.593,0.264,-0.0959 (inactive)
COc1ccc(COC(=O)NN=C2C[C@@H](O)[C@@H](O)[C@@H]3[C@@H]4C(=O)N(c5ccc(F)cc5F)C(=O)[C@@H]4CC[C@@H]23)cc1,0.688,-0.0662 (inactive),0.112,-0.14,-0.416,-0.413,-0.2,-0.356,-0.0448,0.454,0.257,-0.769,0.0141,0.794,-0.409,-0.0007,-0.604,-0.291,0.744,0.506 (inactive)
CCc1cc2c(nc1CC)CCN(CCC(C)=NO[C@@H](C)c1cc(-c3c(C)cc(C)cc3C)no1)C2,0.417,-0.128 (inactive),-0.146,-0.0649,-0.195,0.778,-0.126,0.353,-0.121,0.765,0.0635,-0.22,-0.0159,0.397,-0.265,-0.2,1.69,0.388,0.0999,-0.887 (inactive)
CCN1C(=O)[C@H]2[C@H]3[C@H](O)[C@H](O)CC(=NOC[C@@H](C)[C@H](OCc4ccccc4)C(C)C)[C@@H]3CC[C@H]2C1=O,0.665,0.0576 (inactive),-0.152,-0.131,-0.0205,0.276,-0.504,0.614,-0.13,-0.223,0.0486,0.472,-0.0745,0.58,-0.0316,-0.109,-0.925,0.192,0.564,0.646 (inactive)
CCOC(=O)[C@H](Cc1ccccc1)NC(=O)CCC1CC(OC(=O)NCc2ccc3c(c2)OCO3)CC2(CCCC(COC(=O)NCc3cccc(C(F)(F)F)c3)O2)O1 (stereo not given in full),-0.0075,-0.944 (inactive),0.0224,-0.123,-0.106,0.287,-0.0375,0.843,0.393,0.546,1,0.355,-0.15,-0.416,0.916,1.01,-0.659,0.955,0.229,0.794 (inactive)
Cc1ccc(S[C@]2(C(=O)NCC(F)(F)F)CC(=O)N(Cc3ccccc3Cl)[C@@H]2c2ccc(CO)cc2I)cc1,-0.937,0.0162 (inactive),-0.133,-0.134,0.796,1.56,-0.49,0.0712,-1.04,-0.275,-1.18,-0.0053,0.395,-0.563,-0.253,-0.624,1.14,-0.558,1.13,-0.289 (inactive)
CCOC(=O)CCN1C(=O)[C@H]2[C@H]3[C@H](O)[C@H](O)CC(=NNC(=O)OCc4ccc(OC)cc4)[C@@H]3CC[C@H]2C1=O,0.0708,0.101 (inactive),-0.153,-0.104,0.244,1.31,-0.239,0.427,0.388,1.09,-0.0498,0.842,0.215,0.367,0.541,0.474,0.385,0.833,0.985,0.666 (inactive)
